Reference: PubChem BioAssay (Tox21)
Results filed as inconclusive are left out. A call without a number means that no potency is given here. Calls of active or inactive are those of the source. Unless noted, the call rests on the fitted dose curve.

Tests used:
[1] = qHTS assay to identify small molecule agonists of the sonic hedgehog signaling (Shh) pathway (AID 1259368);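 further: NIH/3T3-derived 3T3Gli1-Luc cells carrying a stable Gli1-driven firefly luciferase reporter; series mostly up to about 92 µM; nearly all actives have a fitted effect of over 15% in size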
Procedure, shortened: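 3T3Gli1-Luc (NIH/3T3 clone, stable Gli1-Luc); 4 hr pre-incubation, then cpd in DMSO 24 hr, 37 C/5% CO2; luciferase reagent 30 min RT; luminescence.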

[2] = qHTS assay to identify small molecule antagonists of the sonic hedgehog signaling (Shh) pathway (AID 1259369); further: nearly all actives have a fitted effect of over 45% in size; further: potency means the concentration at half of the fitted maximal effect
Procedure, shortened: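 3T3Gli1-Luc, conditioned-medium-stimulated, 24hr cpd, 37C/5% CO2; Gli1-driven firefly Luc luminescence after 30min RT with luciferase reagent. Cells plated 4hr before cpd.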

[3] = qHTS assay to identify small molecule agonists of the androgen receptor (AR) signaling pathway in the presence of an antagonist - cell viability counter screen (AID 1259379; active means well fitted curve in the direction sought with a large enough effect in the repeat runs; an effect the other way counts as inactive or inconclusive; further: nearly all actives have a fitted effect of over 25% in size; further: potency means the concentration at half of the fitted maximal effect)
Procedure, shortened: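 Cells: MDA-kb2 (MMTV-luc, AR and GR elements), 3,000/well, 5 hr settle. Added: nilutamide 3.0uM final, then compounds (15 conc.). Incubation: 16 hr, 37C, no CO2. Read-out: CellTiter-Fluor, 1 hr, fluorescence.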

[4] = qHTS assay to identify small molecule antagonists of the estrogen receptor beta (ER-beta) signaling pathway - cell viability counter screen (AID 1259382; active means well fitted curve in the direction sought with a large enough effect in the repeat runs; an effect the other way counts as inactive or inconclusive; further: nearly all actives have a fitted effect of over 55% in size; further: potency means the concentration at half of the fitted maximal effect)
Procedure, shortened: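 Cells: ER-beta-UAS-bla HEK293T, 2,000/well, 2% CS-FBS, 6 hr settle. Cpd + E2 (1nM final), 16 hr, 37C/5% CO2. Bla FRET substrate 2 hr RT, then CellTiter-Glo 30 min RT, luminescence.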

[5] = molecular target: Estrogen receptor (Homo sapiens) (UniProt P03372); assay: qHTS assay to identify small molecule agonists of the estrogen receptor alpha (ER-alpha) signaling pathway in the presence of an antagonist (AID 1259383); further: top concentration of the series differs between compounds; nearly all actives have a fitted effect of over 15% in size
Procedure, shortened: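 VM7Luc4E2, endog. ER-alpha + 4×ERE-luc; charcoal-stripped FBS, phenol red-free, 5 d; 24hr plating; +10.0nM ICI-182,780 (final); cpds 15 conc, 22hr, 37C/5% CO2; ONE-Glo luminescence.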

[6] = qHTS assay to identify small molecule agonists or antagonists of the thyroid stimulating hormone receptor (TSHR) signaling pathway - wild type cell line counter screen (AID 1259384)
Procedure, shortened: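 Wild-type Hek293 cells, 800/well, 18 h at 37C, then compound with Ro20-1724 for 30 min RT. cAMP by HTRF (cAMP-d2/anti-cAMP cryptate), 1 h RT, fluorescence read. 15 concentrations, triplicates.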

[7] = molecular target: Thyrotropin receptor (Homo sapiens) (UniProt P16473); assay: qHTS assay to identify small molecule antagonists of the thyroid stimulating hormone receptor (TSHR) signaling pathway (AID 1259385); further: nearly all actives have a fitted effect of over 20% in size; further: potency means the concentration at half of the fitted maximal effect
Procedure, shortened: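 TSHR-HEK293 cells (800/well) plated 18 h, then compounds with Ro20-1724 and TSH at 1.5 ng/mL final, 30 min at room temperature. cAMP quantified by HTRF (cAMP-d2/anti-cAMP-cryptate, 1 h); 15 concentrations in triplicate.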

[8] = molecular target: Progesterone receptor (Homo sapiens) (UniProt P06401); assay: qHTS assay to identify small molecule antagonists of the progesterone receptor (PR) signaling pathway (AID 1346795; active means well fitted inhibition curve with a large enough effect in the signal ratio in the repeat runs, not every such curve was filed as active; the % refers to the signal ratio; further: potency means the concentration at half of the fitted maximal effect)
Procedure, shortened: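 Stimulus R5020 at 1 nM final; cells HEK293T PR-UAS-bla; medium with 2% charcoal-stripped FBS; compound exposure 16 hr at 37C, 5% CO2; detection by FRET beta-lactamase substrate, 2 hr, room temperature.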

[9] = qHTS assay to identify small molecule antagonists of the progesterone receptor (PR) signaling pathway - cell viability counter screen (AID 1346798; active means well fitted curve in the direction sought with a large enough effect in the repeat runs; an effect the other way counts as inactive or inconclusive; further: nearly all actives have a fitted effect of over 50% in size; further: potency means the concentration at half of the fitted maximal effect)
Procedure, shortened: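 In the same plates used for the beta-lactamase readout, cell viability of compound- and R5020-treated PR-UAS-bla HEK293T cells (16 hr, 37C) was assessed by CellTiter-Glo luminescence.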

[10] = qHTS assay to identify small molecule agonists of the progesterone receptor (PR) signaling pathway - cell viability counter screen (AID 1346799); further: nearly all actives have a fitted effect of over 45% in size; further: potency means the concentration at half of the fitted maximal effect
Procedure, shortened: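 Multiplexed viability read: CellTiter-Glo luminescence, 30 min RT, following LiveBLAzer FRET measurement on PR-UAS-bla HEK293T cells exposed to compounds 16 hr.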

[11] = qHTS assay to identify small molecule antagonists of the TGF-beta/Smad signaling pathway - cell viability counter screen (AID 1346824; active means well fitted curve in the direction sought with a large enough effect in the repeat runs; an effect the other way counts as inactive or inconclusive; further: nearly all actives have a fitted effect of over 50% in size)
Procedure, shortened: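 SBE-bla HEK 293T cells, incubated overnight, then compound plus 0.25 ng/mL TGF-beta1 (stock added) for 5 hr at 37 C. Viability was read in the same wells by CellTiter-Glo luminescence after 30 min at room temperature.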

[12] = qHTS assay to identify small molecule agonists of the TGF-beta/Smad signaling pathway - cell viability counter screen (AID 1346829; active means well fitted curve in the direction sought with a large enough effect in the repeat runs; an effect the other way counts as inactive or inconclusive; further: top concentration of the series differs between compounds; nearly all actives have a fitted effect of over 45% in size)
Procedure, shortened: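 After overnight seating at 37 C and 5% CO2, reporter cells got compounds for 5 hr and FRET substrate for 2 hr; cell viability then came from CellTiter-Glo luminescence.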

[13] = qHTS assay to identify small molecule agonists of the TGF-beta/Smad signaling pathway (AID 1346859; active means well fitted activation curve with a large enough effect in the signal ratio in the repeat runs, not every such curve was filed as active; the % refers to the signal ratio; further: series mostly up to about 77 µM)
Procedure, shortened: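 Screening used HEK 293T SBE-bla cells at 4,000/well. Test agents: 5 hr, 37 C. Detection: FRET substrate, 2 hr RT, then excitation 405 nm with emissions at 460 and 530 nm.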

[14] = molecular target: Thyrotropin-releasing hormone receptor (Homo sapiens) (UniProt P34981); assay: qHTS assay to identify small molecule antagonists of the thyrotropin-releasing hormone receptor (TRHR) signaling pathway (AID 1346877; active means well fitted inhibition curve with a large enough effect in the repeat runs, not every such curve was filed as active; further: series mostly up to about 51 µM)
Procedure, shortened: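 Intracellular calcium fluorescence, read kinetically every second over 3 min, reports TRH-evoked signalling in HEK293 cells carrying TRHR. Test compounds were added 5 min ahead of a 1 nM TRH challenge.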

[15] = qHTS assay to identify small molecule agonists of the estrogen receptor alpha (ER-alpha) signaling pathway in the presence of an antagonist - cell viability counter screen (AID 1259386; active means well fitted curve in the direction sought with a large enough effect in the repeat runs; an effect the other way counts as inactive or inconclusive;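 further: cells exposed to compounds for 22 h at 37 °C before the viability read; nearly all actives have a fitted effect of over 30% in size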; further: potency means the concentration at half of the fitted maximal effect)
Procedure, shortened: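 VM7Luc4E2, stripped-serum pre-culture 5 d; 24hr plating; +ICI-182,780 10.0nM final; cpds 15 conc, 22hr, 37C/5% CO2; CellTiter-Fluor added at 21hr, fluorescence 1hr later.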

[16] = molecular target: Estrogen receptor beta (Homo sapiens) (UniProt Q92731); assay: qHTS assay to identify small molecule agonists of the estrogen receptor beta (ER-beta) signaling pathway (AID 1259377; active means well fitted activation curve with a large enough effect in the signal ratio in the repeat runs, not every such curve was filed as active; the % refers to the signal ratio)
Procedure, shortened: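 Reporter cells (HEK293T, ER-beta-UAS-bla) receive compounds or DMSO after a 6 hr pre-incubation. They then incubate 16 hr at 37C/5% CO2, and fluorescence from LiveBLAzer B/G substrate is measured after 2 hours at room temperature.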

[17] = molecular target: Estrogen receptor beta (Homo sapiens) (UniProt Q92731); assay: qHTS assay to identify small molecule antagonists of the estrogen receptor beta (ER-beta) signaling pathway (AID 1259378; active means well fitted inhibition curve with a large enough effect in the signal ratio in the repeat runs, not every such curve was filed as active; the % refers to the signal ratio)
Procedure, shortened: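 ER-beta-UAS-bla HEK293T cells in 2% charcoal-stripped FBS medium treated with compound plus 1nM final 17-beta-estradiol for 16 hr at 37C. Beta-lactamase reporter read by FRET substrate fluorescence after 2 hours at room temperature.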

[18] = qHTS assay to identify small molecule agonists of the estrogen receptor beta (ER-beta) signaling pathway - cell viability counter screen (AID 1259380; active means well fitted curve in the direction sought with a large enough effect in the repeat runs; an effect the other way counts as inactive or inconclusive; further: nearly all actives have a fitted effect of over 30% in size; further: potency means the concentration at half of the fitted maximal effect)
Procedure, shortened: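 HEK293T ER-beta-UAS-bla; 2% CS-FBS; 6 hr pre-plate, 16 hr cpd at 37C/5% CO2; LiveBLAzer read first, then CellTiter-Glo 30 min RT, luminescence.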

[19] = molecular target: Progesterone receptor (Homo sapiens) (UniProt P06401); assay: qHTS assay to identify small molecule agonists of the progesterone receptor (PR) signaling pathway (AID 1346784); further: nearly all actives have a fitted effect of over 30% in size
Procedure, shortened: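 Reporter assay, GripTite PR-UAS-bla HEK 293T cells: 16 hr exposure to DMSO-dissolved compounds at 37C, 5% CO2, in steroid-depleted (2% charcoal-stripped FBS) medium; beta-lactamase measured by FRET fluorescence.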

[20] = molecular target: Androgen receptor (Homo sapiens) (UniProt P10275); assay: qHTS assay to identify small molecule agonists of the androgen receptor (AR) signaling pathway in the presence of an antagonist (AID 1259381); further: nearly all actives have a fitted effect of over 15% in size
Procedure, shortened: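 MDA-kb2 cells, 3,000/well, rested 5hr at 37C/0% CO2 → nilutamide 3.0uM final or buffer → compounds, 15 conc. → 16hr at 37C → ONE-Glo, 30min RT → luminescence.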

Estrogen receptor beta (Homo sapiens), sequence (Q92731 whole entry, looked up): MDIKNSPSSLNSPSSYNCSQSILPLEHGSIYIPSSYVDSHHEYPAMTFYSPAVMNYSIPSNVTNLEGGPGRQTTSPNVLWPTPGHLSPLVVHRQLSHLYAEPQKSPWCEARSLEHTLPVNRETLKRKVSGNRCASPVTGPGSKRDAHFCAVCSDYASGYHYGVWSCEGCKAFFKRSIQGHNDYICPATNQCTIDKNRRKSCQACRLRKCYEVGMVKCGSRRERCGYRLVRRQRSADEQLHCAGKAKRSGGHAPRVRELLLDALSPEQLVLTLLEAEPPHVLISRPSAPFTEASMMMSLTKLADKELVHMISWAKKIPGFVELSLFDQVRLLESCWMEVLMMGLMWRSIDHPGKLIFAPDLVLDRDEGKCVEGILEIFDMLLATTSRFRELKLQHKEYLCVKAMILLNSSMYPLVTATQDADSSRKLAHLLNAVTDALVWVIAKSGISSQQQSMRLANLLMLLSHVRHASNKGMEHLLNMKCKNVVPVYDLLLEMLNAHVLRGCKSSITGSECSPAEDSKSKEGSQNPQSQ
Androgen receptor (Homo sapiens), sequence (P10275 whole entry, looked up): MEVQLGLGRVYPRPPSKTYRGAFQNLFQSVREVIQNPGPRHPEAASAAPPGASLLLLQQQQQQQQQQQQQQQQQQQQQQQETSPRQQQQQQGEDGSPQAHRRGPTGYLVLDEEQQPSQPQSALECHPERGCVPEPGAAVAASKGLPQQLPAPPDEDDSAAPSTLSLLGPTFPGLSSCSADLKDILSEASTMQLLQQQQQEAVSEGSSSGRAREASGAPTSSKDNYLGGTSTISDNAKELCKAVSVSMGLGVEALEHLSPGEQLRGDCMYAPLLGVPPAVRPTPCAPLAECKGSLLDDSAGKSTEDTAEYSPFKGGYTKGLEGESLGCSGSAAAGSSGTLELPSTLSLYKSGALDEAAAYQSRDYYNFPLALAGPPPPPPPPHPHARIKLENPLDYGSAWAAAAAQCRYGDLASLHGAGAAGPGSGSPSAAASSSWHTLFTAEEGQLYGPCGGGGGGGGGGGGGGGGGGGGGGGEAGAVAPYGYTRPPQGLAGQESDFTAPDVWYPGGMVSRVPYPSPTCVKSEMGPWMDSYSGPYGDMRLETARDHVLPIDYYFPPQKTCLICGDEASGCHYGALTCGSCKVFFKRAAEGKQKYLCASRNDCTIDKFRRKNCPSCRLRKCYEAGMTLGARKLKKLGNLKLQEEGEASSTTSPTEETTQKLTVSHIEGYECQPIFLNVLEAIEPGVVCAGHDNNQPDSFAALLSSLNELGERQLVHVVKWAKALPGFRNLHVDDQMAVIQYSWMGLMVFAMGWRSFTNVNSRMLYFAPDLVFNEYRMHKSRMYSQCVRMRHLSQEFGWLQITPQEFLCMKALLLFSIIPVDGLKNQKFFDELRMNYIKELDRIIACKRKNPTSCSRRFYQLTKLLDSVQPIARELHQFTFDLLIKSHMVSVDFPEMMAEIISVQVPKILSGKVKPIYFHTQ
Thyrotropin-releasing hormone receptor (Homo sapiens), sequence (P34981 whole entry, looked up): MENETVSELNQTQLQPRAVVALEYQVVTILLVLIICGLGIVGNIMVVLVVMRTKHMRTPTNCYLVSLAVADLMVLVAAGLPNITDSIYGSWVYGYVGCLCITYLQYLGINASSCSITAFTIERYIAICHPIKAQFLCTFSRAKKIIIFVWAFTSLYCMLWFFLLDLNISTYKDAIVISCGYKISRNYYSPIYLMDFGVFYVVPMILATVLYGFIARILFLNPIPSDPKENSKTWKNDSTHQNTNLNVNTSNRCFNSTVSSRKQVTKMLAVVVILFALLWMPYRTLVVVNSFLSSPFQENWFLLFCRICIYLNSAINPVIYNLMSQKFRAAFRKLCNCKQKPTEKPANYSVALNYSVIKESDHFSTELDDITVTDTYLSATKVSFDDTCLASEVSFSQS
Progesterone receptor (Homo sapiens), sequence (P06401 whole entry, looked up): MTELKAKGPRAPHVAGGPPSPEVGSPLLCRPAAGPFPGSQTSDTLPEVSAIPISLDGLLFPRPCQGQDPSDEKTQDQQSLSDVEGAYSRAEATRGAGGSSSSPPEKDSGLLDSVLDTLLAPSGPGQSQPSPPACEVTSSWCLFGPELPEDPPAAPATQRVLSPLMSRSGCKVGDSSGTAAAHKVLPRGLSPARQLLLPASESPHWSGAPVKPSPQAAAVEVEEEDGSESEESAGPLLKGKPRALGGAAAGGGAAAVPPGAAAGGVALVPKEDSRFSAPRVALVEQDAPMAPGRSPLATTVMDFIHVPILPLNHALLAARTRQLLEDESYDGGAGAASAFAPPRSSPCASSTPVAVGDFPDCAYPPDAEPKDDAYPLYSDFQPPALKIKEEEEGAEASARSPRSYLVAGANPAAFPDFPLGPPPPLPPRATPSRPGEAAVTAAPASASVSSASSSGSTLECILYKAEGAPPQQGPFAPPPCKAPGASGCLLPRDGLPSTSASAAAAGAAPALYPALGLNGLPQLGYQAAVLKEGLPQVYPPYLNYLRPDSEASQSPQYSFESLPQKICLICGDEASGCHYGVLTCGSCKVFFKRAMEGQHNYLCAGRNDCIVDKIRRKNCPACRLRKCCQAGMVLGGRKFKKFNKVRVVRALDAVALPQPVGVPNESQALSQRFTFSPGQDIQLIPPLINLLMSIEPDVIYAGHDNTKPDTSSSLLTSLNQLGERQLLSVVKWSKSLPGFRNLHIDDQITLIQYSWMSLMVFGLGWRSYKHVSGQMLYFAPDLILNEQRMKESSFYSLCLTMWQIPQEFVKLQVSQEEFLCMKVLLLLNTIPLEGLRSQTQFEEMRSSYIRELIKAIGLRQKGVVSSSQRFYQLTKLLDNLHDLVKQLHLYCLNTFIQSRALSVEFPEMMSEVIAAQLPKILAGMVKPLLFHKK
Thyrotropin receptor (Homo sapiens), sequence (P16473 whole entry, looked up): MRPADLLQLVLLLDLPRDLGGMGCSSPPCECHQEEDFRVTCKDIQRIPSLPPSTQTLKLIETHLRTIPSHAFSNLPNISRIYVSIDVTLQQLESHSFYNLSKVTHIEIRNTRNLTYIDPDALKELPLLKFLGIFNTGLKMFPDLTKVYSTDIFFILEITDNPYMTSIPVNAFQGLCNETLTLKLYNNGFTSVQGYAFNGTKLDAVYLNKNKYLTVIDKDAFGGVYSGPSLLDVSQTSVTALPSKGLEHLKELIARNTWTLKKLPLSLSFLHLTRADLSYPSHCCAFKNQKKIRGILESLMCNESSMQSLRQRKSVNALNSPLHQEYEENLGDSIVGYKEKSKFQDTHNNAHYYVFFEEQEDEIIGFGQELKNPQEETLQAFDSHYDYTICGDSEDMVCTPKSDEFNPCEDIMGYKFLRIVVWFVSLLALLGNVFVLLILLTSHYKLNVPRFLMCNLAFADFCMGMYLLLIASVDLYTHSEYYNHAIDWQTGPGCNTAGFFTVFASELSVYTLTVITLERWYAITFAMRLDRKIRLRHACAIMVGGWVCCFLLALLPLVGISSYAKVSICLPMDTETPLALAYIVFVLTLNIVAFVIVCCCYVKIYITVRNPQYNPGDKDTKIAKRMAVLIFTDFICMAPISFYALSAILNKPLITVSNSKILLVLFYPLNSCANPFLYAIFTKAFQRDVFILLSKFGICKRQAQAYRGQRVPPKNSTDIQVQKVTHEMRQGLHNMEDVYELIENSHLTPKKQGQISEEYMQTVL
Estrogen receptor (Homo sapiens), sequence (P03372 whole entry, looked up): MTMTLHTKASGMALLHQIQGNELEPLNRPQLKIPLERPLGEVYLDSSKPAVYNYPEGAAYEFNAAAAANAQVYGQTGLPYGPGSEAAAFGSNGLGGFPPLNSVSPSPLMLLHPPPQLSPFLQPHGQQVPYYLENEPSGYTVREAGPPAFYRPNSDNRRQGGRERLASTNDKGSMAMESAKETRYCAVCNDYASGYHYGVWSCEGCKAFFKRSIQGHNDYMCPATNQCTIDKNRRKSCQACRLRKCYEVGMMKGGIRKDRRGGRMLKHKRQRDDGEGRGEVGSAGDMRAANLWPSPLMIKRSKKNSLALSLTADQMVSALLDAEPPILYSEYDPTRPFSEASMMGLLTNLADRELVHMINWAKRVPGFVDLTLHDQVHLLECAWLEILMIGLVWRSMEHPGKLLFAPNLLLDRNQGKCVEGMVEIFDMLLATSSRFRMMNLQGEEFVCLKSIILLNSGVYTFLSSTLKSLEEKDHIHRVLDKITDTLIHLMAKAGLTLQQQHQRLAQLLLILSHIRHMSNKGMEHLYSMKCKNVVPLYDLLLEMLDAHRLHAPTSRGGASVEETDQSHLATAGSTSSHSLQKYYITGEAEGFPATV

Row | SMILES | Potency [1] | Potency [2] | Potency [3] | Potency [4] | Potency [5] | outcome [6] | Potency [7] | Potency [8] | Potency [9] | Potency [10] | Potency [11] | Potency [12] | Potency [13] | outcome [14] | Potency [15] | Potency [16] | Potency [17] | Potency [18] | Potency [19] | Potency [20]
1 | CC(C)(O)c1ccc(CNC(=O)c2cccnc2Oc2ccc3nonc3c2)cc1 | inactive | 0.486 µM (active) | inactive | inactive | inactive | inactive | inactive | inactive | inactive | inactive | inactive | inactive | inactive | inactive |  |  |  |  |  | 
2 | CC(=O)OCCN(CCOC(C)=O)c1ccc(N=Nc2ccc([N+](=O)[O-])cc2C#N)cc1 | inactive | 30.6 µM (active) | 54.5 µM (active) | inactive |  | inactive |  |  | inactive |  | inactive | inactive | inactive | inactive | 54.5 µM (active) |  |  |  |  | 
3 | CCCCCCCCCI | inactive |  | inactive | inactive | inactive | inactive | inactive | inactive | inactive | inactive | inactive | inactive | inactive | inactive | inactive | inactive | inactive | inactive |  | 
4 | C=C(C)C(=O)OCCCCCCCCCCCCC | inactive |  | inactive | inactive | inactive | inactive | inactive | inactive | inactive | inactive | inactive | inactive | inactive | inactive | inactive | inactive | inactive | inactive |  | 
5 | Cc1ccccc1S | inactive |  | inactive | inactive | inactive | inactive | inactive | inactive | inactive | inactive | inactive | inactive | inactive | inactive | inactive | inactive | inactive | inactive | inactive | 
6 | Oc1ccc(Cl)c2cccnc12 | inactive | 0.596 µM (active) | inactive | inactive | inactive | inactive | inactive | 3.76 µM (active) |  |  | inactive | inactive | inactive | inactive | inactive |  |  |  | inactive | inactive
7 | O=c1cc(-c2ccccc2)oc2cc(O)cc(O)c12 | inactive | 61.1 µM (active) | 48.6 µM (active) | inactive |  | inactive | inactive |  |  |  | inactive | inactive |  |  |  |  |  |  |  | inactive
8 | N#[N+]c1ccc2c(S(=O)(=O)[O-])cccc2c1O | inactive | inactive |  | inactive | inactive |  |  |  |  | inactive | inactive |  | inactive | inactive | 43.3 µM (active) |  |  | inactive | inactive | 
9 | CCOC(=O)c1ccccc1C(=C1C=C(Br)C(=O)C(Br)=C1)c1cc(Br)c(O)c(Br)c1 | inactive | inactive |  |  | inactive | inactive | inactive |  |  |  | inactive |  | inactive | inactive | inactive |  |  | 57.5 µM (active) |  | 
10 | O=C1c2ccccc2C(=O)C1c1ccc(Br)cc1 | inactive |  | inactive |  | inactive | inactive | inactive |  | inactive | inactive | inactive | inactive | inactive | inactive |  | inactive | inactive | inactive | inactive | inactive
11 | OCCOCC#CCOCCO | inactive |  | inactive | inactive | inactive | inactive | inactive |  | inactive | inactive | inactive | inactive | inactive | inactive | inactive | inactive | inactive | inactive | inactive | 
12 | OCCN1CCN(CCCN2c3ccccc3Sc3ccc(Cl)cc32)CC1 | inactive | 11.9 µM (active) |  | 13.3 µM (active) | inactive | inactive | 29.8 µM (active) |  | 23.7 µM (active) | 13.3 µM (active) | inactive |  | inactive | inactive | inactive |  |  | 23.7 µM (active) |  | 
13 | O=C1NC(=O)c2cc([N+](=O)[O-])ccc21 | inactive |  | inactive | inactive | inactive | inactive | inactive | inactive | inactive | inactive | inactive | inactive | inactive | inactive |  | inactive | inactive | inactive | inactive | inactive
14 | CCCCC(CC)COP(=O)(O)O (configuration not stated) | inactive | inactive | inactive | inactive | inactive | inactive | inactive |  |  | inactive | inactive | inactive | inactive |  | inactive |  |  |  | inactive | 
15 | CCOC(=O)/C=C/C(=O)OCC | inactive | inactive | inactive | inactive | inactive | inactive | inactive | inactive | inactive | inactive | inactive |  | inactive | inactive | inactive |  |  |  | inactive | 
16 | CC1=Nc2ccc3ccccc3c2C1(C)C | inactive | 30.6 µM (active) | inactive |  | inactive | inactive | inactive |  | 12.2 µM (active) | 24.3 µM (active) | inactive | inactive |  | inactive | inactive |  |  |  |  | inactive
